# An excerpt weighted towards active compounds, which were near 4.2% of everything screened.
# GDH-TPI counter: GDH-TPI coupling enzyme inhibitors, primary screen, artefact control for M. tuberculosis FBA inhibitor project, biochemical, absorbance, full deck | GDH-TPI coupled enzyme counterscreen, NADH absorbance | inhibition, % at 4.8 µM | 1.2% of 360,000 active;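 further: 0% = DMSO wells and 100% = wells lacking the enzyme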
# FBA Mtb inh: Mtb FBA enzyme inhibitors, primary screen, biochemical, fluorescence, strain H37Rv. Fructose-bisphosphate aldolase (Mycobacterium tuberculosis (strain ATCC 25618 / H37Rv)), …. purified M. tuberculosis FBA, fluorescence read-out. inhibition, % at 1 µM. 2.3% of 360,000 active. AID 588726, 2011; in the data active means inhibition above about 27%;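 further: 0% = vehicle and 100% = reference inhibitor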
# RecA intein inh: Mtb RecA intein splicing inhibitors, primary screen, biochemical, fluorescence, HTS; Protein RecA (Mycobacterium tuberculosis (strain ATCC 25618 / H37Rv)), P9WHJ3; 0.75% of 290,000 active; inhibition, % (concentration not given with the values); cell-free RecA intein splicing; in the data active means inhibition above about 30%;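 further: 0% = vehicle wells and 100% = reference inhibitor control wells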
# Target sequence (P9WHJ3 whole entry, looked up): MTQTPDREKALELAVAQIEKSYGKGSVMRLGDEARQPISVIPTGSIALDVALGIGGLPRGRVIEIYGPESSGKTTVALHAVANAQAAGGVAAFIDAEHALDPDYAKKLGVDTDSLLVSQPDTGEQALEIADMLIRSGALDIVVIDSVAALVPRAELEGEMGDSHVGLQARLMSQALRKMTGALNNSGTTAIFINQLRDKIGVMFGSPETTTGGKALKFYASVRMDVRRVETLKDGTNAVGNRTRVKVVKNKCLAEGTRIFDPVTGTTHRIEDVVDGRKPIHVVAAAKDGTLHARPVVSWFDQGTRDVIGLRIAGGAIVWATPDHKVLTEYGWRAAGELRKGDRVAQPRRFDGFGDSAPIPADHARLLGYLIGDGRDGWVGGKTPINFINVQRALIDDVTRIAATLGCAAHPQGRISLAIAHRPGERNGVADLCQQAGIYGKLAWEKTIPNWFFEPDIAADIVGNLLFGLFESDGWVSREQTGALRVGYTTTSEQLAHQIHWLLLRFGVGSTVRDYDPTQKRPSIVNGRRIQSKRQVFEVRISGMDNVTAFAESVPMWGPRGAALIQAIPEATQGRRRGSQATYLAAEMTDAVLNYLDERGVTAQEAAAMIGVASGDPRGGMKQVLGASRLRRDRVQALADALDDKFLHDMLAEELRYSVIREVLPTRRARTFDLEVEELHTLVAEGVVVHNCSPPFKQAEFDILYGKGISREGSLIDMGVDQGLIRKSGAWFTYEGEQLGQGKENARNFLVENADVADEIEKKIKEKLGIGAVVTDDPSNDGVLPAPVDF
# CCHFV vOTU inh: CCHFV vOTU protease inhibitors, primary screen, biochemical, Pep-AMC substrate, fluorescence | AID 651958, 2012 | 0.55% of 370,000 active | Crimean-Congo hemorrhagic fever virus L polyprotein viral ovarian tumor (vOTU) protease … | inhibition, % at 11.5 µM; further: 0% = vehicle wells with enzyme and 100% = no enzyme wells
# Mtb betalactam: beta-lactam sensitization of Mtb H37Rv, H37Rv | M. tuberculosis H37Rv growth with meropenem, percent inhibition | inhibition, % at 25 µM | 0.27% of 330,000 active | AID 434955, 2010; call rule not given here;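 further: growth measured after seven days incubation then overnight dye step; 0% = bacteria only wells and 100% = bacteria with antibiotic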
# An asterisk follows results filed as active; u = inconclusive; x = no result shown; + = active, no number. Unless noted, no stated cut-off is given here; in the data, active means inhibition above about 30%; inactive means the rest.
SMILES,GDH-TPI counter,FBA Mtb inh,RecA intein inh,CCHFV vOTU inh,Mtb betalactam
Cc1csc2ncc(C(=O)N3CCc4ccccc43)c(=O)n12,52*,5,2,13,-2
N#C/C(=C(/O)c1ccco1)c1nc2ccccc2s1,56*,4,0,0,20
CCN(CC)C(=O)CC[C@@H]1CC[C@]2(CCCN(Cc3ccccc3)C2)O1,x,x,x,4,x
COc1ccc(CCNc2nc(C)cc(C)c2C#N)cc1OC,14,-1,1,-6,-3
c1coc(-c2ccnc3nc(-n4cccc4)nn23)c1,4,3,-2,-3,-4
CCCCOCCCNC(=O)C[C@@H]1C(=O)N(Cc2ccc(OC)cc2)C2=CCN(C(=O)OC(C)(C)C)C[C@]21C(=O)OCC,x,x,x,15,x
Oc1c(Br)cc(Br)cc1Oc1ccc(Br)cc1Br,x,x,39*,x,-4
CCCCCCCCN1C(=O)[C@@H](CC(=O)NCCCN2CCCC2=O)C[C@@]2(C(=O)OC)C1=C[C@H](COCc1ccccc1)O[C@@H]2C,x,x,x,11,x
Cc1ccc(S(=O)(=O)n2ccc3c(OCCOCCSCC(NC(=O)OC(C)(C)C)C(=O)O)cccc32)cc1 (configuration not stated),1,4,10,38*,-4
COc1ccc(C(=O)CN2CCN(CCN3C(=O)c4cccc5cccc(c45)C3=O)CC2)cc1,46*,4,4,-8,36
O=C1CC(C(=O)Nc2ccccc2)S/C(=N\N=C\c2ccco2)N1 (configuration not stated),29,-4,0,16,-8
COc1cc2c3c(cccc3c1)C(=O)N(CCN1CCCC1)C2=O,16,147*,x,-101,x
COC(=O)[C@]12C[C@H](CC(=O)N3CCCCC3)C(=O)N(Cc3ccc(Cl)cc3Cl)C1=C[C@H](COCc1ccccc1)O[C@@H]2C,x,x,x,1,x
COc1ccc(-c2cn3ccccc3n2)cc1,12,114*,0,-32,-2
Cc1c(/C=C/C(=O)c2ccc(O)cc2)cnn1C,39*,2,-1,12,-2
Cc1nc(NC(=O)c2cc3c(s2)CCCCC3)sc1C(=O)N(C)C,16,-1,-3,-6,20
Cc1cc(C)cc(N(C(=O)c2csnn2)C(C(=O)NC2CCCC2)c2ccccn2)c1 (configuration not stated),9,2,0,0,-3
COc1ccc2c3c(c(=O)oc2c1OCC(N)=O)CCCC3,-5,75*,1,-29,9
Cc1noc(C)c1S(=O)(=O)N1CCCC(C(=O)Nc2ccc(Cl)cn2)C1 (configuration not stated),2,75*,-2,5,-10
CC(=O)Nc1ccc(NC(=O)CSc2nnc(NC(=O)c3ccccc3F)s2)cc1,9,0,x,13,x
Nc1nc2nn(-c3ccccc3)nc2c(=O)[nH]1,14,199*,-2,-91,3
Cc1ccc2c(c1)C1CS(=O)(=O)N(CC(C)C)CN1C2 (configuration not stated),x,x,x,8,x
Cn1cncc1C#Cc1ccc2c(=O)c3ccccc3oc2c1,41*,3,x,3,3
Cc1onc(-c2ccccc2Cl)c1C(=O)Nc1ccc(-c2cn3cccnc3n2)cc1,31*,+,-3,x,u
Cc1ccc(-c2c(C(=O)N/N=C/c3ccc4c(c3)OCO4)nnn2-c2nonc2N)cc1,43*,4,-3,-66,0
SMILES,GDH-TPI counter,FBA Mtb inh,RecA intein inh,CCHFV vOTU inh,Mtb betalactam
c1ccc2c(c1)CC/C2=N/Nc1nc2ccccc2[nH]1,49*,1,-9,0,25
O=C(CNC(=O)OCc1ccccc1)Oc1ccc2ccc(=O)oc2c1,13,+,-60,-354,5
Cc1ccc2[nH]c3c(=O)n(CCCN4CCOCC4)cnc3c2c1,8,13,2,-18,-13
Cc1cc(C(=O)OCCO)c(C#N)c(N)n1,12,143*,-7,-171,-6
Nc1c(C(=O)NCc2ccco2)c2nc3ccccc3nc2n1CCc1ccccc1F,8,70*,-4,-87,15
CC[C@@]1(c2ccc(C)cc2)C(=O)N(C(=O)OC(C)C)N1C(=O)OC(C)C,x,x,x,26,x
COc1cccc(C2NC(=S)NC3=C2CCc2ccccc23)c1 (configuration not stated),9,1,5,-4,-6
COC(=O)c1ccc2c(C3(c4c[nH]c5ccccc45)CCN(C(=O)OC(C)(C)C)CC3)c[nH]c2c1,x,x,x,15,x
Cc1cc(/C=N/NC(=O)c2ccc(O)cc2)c(C)n1CC(C)C,47*,4,0,9,1
Cc1noc(/C=C/N(C)C)c1S(=O)(=O)N1CCC(C(=O)NC(C)(C)C)CC1,41*,-3,-2,23,-9
CC(=O)NNC(=S)Nc1cc(S(=O)(=O)N(C)C)ccc1C,8,2,-2,-3,3
Cc1nn(CC(=O)NC(C)C(C)C)c(C)c1S(=O)(=O)N1CCCCC1 (configuration not stated),7,4,x,-1,x
C(=N\n1cnnc1)/c1ccc(N2CCOCC2)cc1,34*,5,2,-2,-9
CCc1ccc(S(=O)(=O)Nc2ccc(-c3nc4cccnc4s3)cc2)s1,45*,+,-2,-270,4
O=[N+]([O-])c1ccccc1-c1ccc(/C=N/n2cnnc2)o1,27,-3,7,5,-2
C=CCn1c(-c2ccccc2)nc2nc3ccccc3nc21,39*,126*,1,-27,-7
COc1ccc(OC)c(/C=N/NC(=O)CCCC(=O)Nc2cccc(Br)c2)c1,2,60*,1,-43,18
CC1(C)C=C(c2ccc(C=O)s2)CC(C)(C)N1,40*,-1,-1,12,-13
O=C(NCc1ccccc1)c1ccc(CO)cc1,x,x,x,-9,x
CC(C)N(CC(=O)Nc1ccc(Cl)cc1C(F)(F)F)C(=O)CCl,5,6,59*,-19,-5
CN(C)c1ccc(C(=O)Nc2nc3c(s2)CCCC3)cc1,37*,2,-1,3,83
CCOC(=O)Nc1ccc(C)cc1C,6,4,1,7,-8
